Screening results (PubChem)
Hits are enriched below; roughly 7.5% of the tested compounds scored in any of these assays.
FLuc counter: inhibits or activates purified firefly luciferase, miR-21 counter-screen. purified FLuc, Km substrates, luminescence inhibition. hit rate 6.9% among 360,000. Potency, µM (doses to about 57.5 µM), without a hit: at the top dose activity change, negative = inhibition, actives largely listed as inhibitors;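 note: plate controls were vehicle for no effect and reference inhibitor for full effect; nearly all actives have a fitted effect of over 55% in size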
Target sequence (P08659 whole entry, looked up): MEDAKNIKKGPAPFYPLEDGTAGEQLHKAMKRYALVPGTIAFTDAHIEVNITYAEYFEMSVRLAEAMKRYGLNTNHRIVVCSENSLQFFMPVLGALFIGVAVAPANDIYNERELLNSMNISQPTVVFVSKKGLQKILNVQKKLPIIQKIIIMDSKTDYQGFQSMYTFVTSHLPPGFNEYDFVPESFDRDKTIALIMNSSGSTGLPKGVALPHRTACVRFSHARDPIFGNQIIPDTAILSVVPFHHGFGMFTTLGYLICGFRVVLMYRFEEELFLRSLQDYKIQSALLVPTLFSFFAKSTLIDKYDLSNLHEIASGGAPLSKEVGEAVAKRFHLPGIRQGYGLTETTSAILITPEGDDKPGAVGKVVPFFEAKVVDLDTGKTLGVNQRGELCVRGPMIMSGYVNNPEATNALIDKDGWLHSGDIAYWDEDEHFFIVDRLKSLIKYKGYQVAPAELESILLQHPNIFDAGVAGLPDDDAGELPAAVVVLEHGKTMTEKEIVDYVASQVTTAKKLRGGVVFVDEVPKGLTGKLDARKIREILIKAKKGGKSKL
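Biochemical qHTS of compounds, final roughly 60 µM downward over six points, against 10 nM purified firefly luciferase using Km concentrations of substrates (10 uM D-luciferin, 10 uM ATP) in Tris acetate pH 7.5 buffer; luminescence output.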
SMN2 splice enh: enhancers of SMN2 splice variant expression. AID 1458. Potency, µM (highest dose often 46.1 µM), for the others: at the highest dose activity change, positive = activation, hits mostly activators. HEK293 SMN2-luciferase splicing reporter, luminescence, 30-36 h. hit rate 2.8% among 210,000; note: % of control where 0% means no effect; nearly all actives have a fitted effect of over 55% in size
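HEK293 cells carry an SMN2 […]–luciferase reporter in which exon 7 inclusion puts luciferase in frame. Cells were plated 10-12 h before compound addition, then incubated 30-36 h at 37C. ONE-Glo luminescence was read; sodium butyrate at 4.5 mM final served as control.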
ELG1 genotox: genotoxicity induction in ELG1-luciferase HEK293T cells; HEK293T ELG1-luciferase reporter, luminescence, 16 h; Potency, µM (top dose mostly 46 µM), inactives show at the highest dose activity change, positive = activation, most hits filed as activators; hit rate 1.3% among 330,000; note: % of control where 0% means no effect; nearly all actives have a fitted effect of over 60% in size
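DMSO vehicle served as control against compound-treated ELG1-luciferase HEK293T cells; exposure lasted 16 hr at 37 °C and 5% CO2, followed by ONE-Glo luminescence detection after 30 min.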
KinaseGlo FLuc: blocks Kinase-Glo luciferase, a counter-screen artifact; Q27757; Kinase-Glo luciferase, ATP luminescence, 8 min; Potency, µM (top dose mostly 38.3 µM), for inactives: at the top dose activity change, negative = inhibition, most hits filed as inhibitors; hit rate 0.28% among 200,000; AID 1379; note: % is set by controls: 0 for no effect and ±100 for the full control effect; nearly all actives have a fitted effect of over 60% in size
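Kinase-Glo luciferase light output from ATP and luciferin was measured with 10 uM ATP, within the enzyme's linear range. Buffer: 50 mM imidazole pH 7.2, 50 mM KCl, 7 mM MgCl2, 0.01% Tween 20, 0.05% BSA; luminescence read after 8 min at ambient temperature.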
Rab9 promoter act: activators of Rab9 promoter | Huh7 Rab9 promoter-luciferase reporter, luminescence, 24 h | hit rate 2.8% among 320,000 | Potency, µM (series often up to 9.22 µM), without a hit: at the top dose activation, negative = inhibition, usual class: activators; note: % of control where 0% means no effect; nearly all actives have a fitted effect of over 60% in size
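Luminescence from Amplite-detected luciferase (10 minutes, ambient) reports Rab9 promoter activation. Before that, stable Rab9-luciferase Huh7 cells (1500/well, reduced-serum OP-MEM I plus 10% FBS) were exposed to compound for 24 hours at 37C.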
NPC1 promoter act: NPC1 promoter activation; Huh7 NPC1 promoter luciferase reporter, 24 h; hit rate 2.4% among 320,000; Potency, µM (top dose mostly 9.22 µM), without a hit: at the highest dose activation, most hits filed as activators; note: % of control where 0% means no effect; nearly all actives have a fitted effect of over 60% in size
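Stably transfected Huh7 (NPC1 promoter→luciferase), 1500 cells/well in Opti-MEM + 10% FBS, 2 h settle, then compound 24 h at 37 °C. Luminescence after 10 min with Amplite reagent.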
* marks the source's active call; other numbers are inactive results; ? = inconclusive; nt = no result shown; [ ] = another dose, or the depositor's remark. Calls come from the whole dose curve; as a rule, active = well fitted curve in the direction sought with a large enough effect; inconclusive = small, poorly fitted or top-dose-only effect, or another doubt; inactive = no such curve, though single readings can be large; an effect the other way counts as inactive or inconclusive. Potency is the fitted concentration of half-maximal effect.

SMILES	FLuc counter	SMN2 splice enh	ELG1 genotox	KinaseGlo FLuc	Rab9 promoter act	NPC1 promoter act
COc1cc(OC)c(NC(=O)Cn2c(=O)nc(-c3ccccc3)c3ccccc32)cc1Cl	-9.5%	3.8%	nt	nt	nt	nt
Cc1nn(-c2ccccc2)c2c1C(c1ccc(F)cc1F)C(C#N)=C(N)O2 (stereo not given)	-1.8%	19.6%	-2.6%	1.5%	-0.7%	0.8%
CN1CCN(c2ccc(-c3cccc(NC(=O)COc4ccc(Cl)cc4Cl)c3)nn2)CC1	0.477µM*	nt	0.651µM*	nt	?	?
CCOC(=O)c1sc(NC(=O)C(C)(C)C)cc1C	12µM*	10µM*	18.4µM*	2.7%	3.16µM*	2.82µM*
CC(=O)Nc1ccc(S(=O)(=O)Nc2ccc(-c3cn4c(C)csc4n3)cc2)cc1	16.9µM*	nt	nt	nt	nt	nt
C/C(=N\N=c1/sc2ccccc2n1C)c1ccccn1	16.9µM*	?	?	-1.4%	?	?
COc1ccc(C(=O)N=c2sc3c(C)ccc(OC)c3n2C)cc1	0.601µM*	3.98µM*	0.461µM*	12.6µM*	?	?
O=C(NC(=S)NNC(=O)c1ccccc1O)c1ccco1	21.3µM*	-9.4%	0.6%	-3.3%	0.5%	4.4%
Cc1ccnc(NC(=O)C2CC(=O)N(c3ccc4c(c3)OCCO4)C2)c1 (stereo not given)	4.78µM*	nt	0.517µM*	nt	19.8%	8.5%
COc1ccccc1NC(=O)c1sc(-c2ccc(Cl)cc2)cc1N	-16.4%	-25.0%	nt	nt	nt	nt
O=C(Nc1cccc(-c2nnc(-c3ccccc3)o2)c1)c1ccco1	3.1%	-12.2%	0.5%	-2.5%	-0.5%	-8.0%
Cc1ccc(NC(=O)COc2ccccc2C=O)cc1Cl	0.849µM*	nt	?	1.2%	2.51µM*	2µM*
CC(O)CN=c1cc(-c2ccccc2)oc2ccc(Cl)cc12 (stereo not given)	15.1µM*	16.7%	?	3.8%	?	?
CCOC(=O)CC(NC(=O)CCc1c(C)nc2cc(-c3ccccc3)nn2c1C)c1ccc(C)cc1 (stereo not given)	-20.1%	-20.1%	nt	nt	nt	nt
COc1cccc(C(=O)N2CCN(C3CCN(Cc4ccccc4)CC3)CC2)c1OC	-0.8%	nt	-4.4%	nt	-7.8%	-1.5%
CN(c1ccccc1)c1ccc(/C=C/[N+](=O)[O-])cc1	10.7µM*	-83.8%	-6.0%	-4.3%	17.1%	9.5%
COc1ccccc1NC(=O)c1cccc(NC(=O)c2ccco2)c1	?	-5.1%	0.8%	3.3%	-2.6%	-3.3%
O=C(Nc1nccs1)c1ccc(N2C(=O)C3CCCCC3C2=O)cc1 (stereo not given)	21.3µM*	23.3%	?	-3.7%	15.6%	10.7%
COc1ccccc1C(=O)c1c(N)c(-c2nc(-c3ccccc3)cs2)c2ccccn12	-5.0%	2.1%	nt	nt	nt	nt
Cc1[nH]n(-c2ccccc2)c(=O)c1N=Nc1ccc(C(=O)O)cc1	7.57µM*	nt	12.4%	nt	28.3%	23.5%
CCn1c(C(=O)N2CCCC(C(=O)NCCCOC)C2)cc2sccc21 (stereo not given)	-6.7%	-4.6%	nt	nt	nt	nt
O=C(C1CC1)N1CCN(c2nc3ccccc3s2)CC1	21.3µM*	?	?	0.1%	2.24µM*	2.82µM*
COC(=O)CNC(=O)CNC(=O)c1nn(-c2ccc(OC)c(Cl)c2)c(=O)c2ccccc12	1.1%	-10.8%	-0.6%	3.1%	2.3%	-7.7%
CCOC(=O)Cc1csc(N/N=C/c2ccc(C(F)(F)F)cc2)n1	0.6%	-21.7%	3.0%	4.8%	1.9%	-4.9%
CCn1cc(C(=O)NCc2ccc(F)cc2)c(=O)c2cc(S(=O)(=O)N(C)C)ccc21	-4.7%	-2.3%	nt	nt	nt	nt
SMILES	FLuc counter	SMN2 splice enh	ELG1 genotox	KinaseGlo FLuc	Rab9 promoter act	NPC1 promoter act
CC12CCC(C(=O)Nc3nc4ccc(Br)cc4s3)(OC1=O)C2(C)C (stereo not given)	19µM*	?	13.9%	-0.2%	?	?
COc1ccc(-c2nc3cnc(N4CCNCC4)nc3n(CCC#N)c2=O)cc1	nt	-3.4%	nt	-2.2%	nt	nt
Cc1ccc(C(=O)Nc2sc3c(c2C(=O)O)CCC(C)C3)o1 (stereo not given)	nt	nt	0.7%	nt	nt	nt
COc1cccc(C(=O)N(Cc2nc(-c3ccc(Cl)cc3)no2)C(C)C)c1OC	-9.0%	-14.8%	nt	nt	nt	nt
CCC1CSC(Nc2ccc(C(=O)/C=C/c3cccc(C)c3)cc2)=N1 (stereo not given)	?	-58.6%	13.3%	2.8%	-2.8%	-4.4%
COc1cc(NC(=O)C2Cc3ccccc3N2C(=O)c2ccccc2)cc(OC)c1 (stereo not given)	-14.3%	nt	nt	nt	nt	nt
Cc1ccc2onc(CC(=O)Nc3ccc(C(C)C)cc3)c2c1	-1.2%	nt	nt	nt	nt	nt
CC1=NN(C(N)=S)C(=O)C1N=Nc1cccc2ccccc12 (stereo not given)	16.9µM*	?	?	-3.4%	?	?
O=C1c2[nH]nc(-c3ccccc3O)c2C(c2ccccc2F)N1Cc1ccncc1 (stereo not given)	0.9%	-5.5%	nt	nt	nt	nt
COc1ccc(-c2nn(C)c3sc(C(=O)Nc4cc(OC)c(OC)c(OC)c4)cc23)cc1OC	8.49µM*	?	nt	nt	nt	nt
Cc1ccc(-c2cc(C(=O)N/N=C/c3ccc([N+](=O)[O-])o3)c3ccccc3n2)o1	0.301µM*	nt	-4.7%	nt	?	?
O=C(Nc1ccc(NC(=O)C2CC2)cc1)c1cccs1	13.5µM*	nt	?	nt	1.26µM*	3.55µM*
O=C(O)COc1ccc(NC(=O)c2ccc3c(c2)C(=O)N(C2CCCCC2)C3=O)cc1	-0.8%	nt	-3.3%	nt	-1.8%	0.6%
CCCCOc1ccc(C(=O)NCCc2ccccc2)cc1	6.01µM*	nt	?	nt	1.12µM*	0.316µM*
Cc1ccc(C(=O)N=c2sccn2C)cc1C	-1.2%	nt	10.0%	nt	-0.5%	-2.4%
Cc1ccc(C(=O)N/N=C\c2ccccn2)cn1	19µM*	nt	0.3%	nt	-0.6%	9.4%
COc1ccccc1-c1nnc(NC(=O)C(C)Sc2nncn2C)s1 (stereo not given)	19µM*	-38.2%	11.9%	0.4%	13.6%	2.8%
COc1cccc(C(=O)Nc2cccc(-c3nnc(-c4ccco4)o3)c2)c1	19µM*	-25.1%	-31.6%	-3.3%	9.6%	-0.3%
CCOC(=O)Cc1ccc(NC(=O)n2ncc3c(C)cccc32)cc1	5.36µM*	2.9%	nt	nt	nt	nt
O=C(/C=C/c1cccs1)c1cc(Cl)ccc1O	?	1.3%	-2.6%	-1.7%	-1.6%	4.9%
CCCCNC(=S)N(CCO)Cc1cc2cc3c(cc2[nH]c1=O)OCCO3	3.1%	nt	5.7%	nt	-2.9%	-5.3%
N/C(=N\OC(=O)COc1ccccc1)c1ccncc1	?	nt	?	nt	20.9%	16.8%
O=C1N=C(N2CCN(c3ccccc3)CC2)S/C1=C/c1cccs1	?	4.1%	-4.7%	-1.6%	2.7%	7.4%
COc1cc(OC)cc(-c2nc3nc(C)c(CCC(=O)Nc4ccc(F)cc4F)c(C)n3n2)c1	-8.3%	-2.9%	nt	nt	nt	nt
O=C(Nc1ccccn1)c1ccc(Cl)c(S(=O)(=O)N2CCCCCC2)c1	21.3µM*	nt	-0.5%	nt	?	18.9%
